In the library only some 9.2% were active in any assay of this set; here they are far more common.
SMN2 splice up = enhancers of SMN2 splice variant expression; Potency, µM (highest dose often 46.1 µM), for the others: at the highest dose activity change, positive = activation, actives largely listed as activators; 2.8% of 210,000 active; AID 1458; HEK293 SMN2-luciferase splicing reporter, luminescence, 30-36 h; further: % of control where 0% means no effect; nearly all actives have a fitted effect of over 55% in size
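qHTS luciferase splicing reporter: luminescence rises when SMN2 exon 7 is included in transfected HEK293 cells. Compound exposure lasted 30-36 h at 37C, with 4.5 mM final sodium butyrate as control, followed by a ONE-Glo read.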
ELG1 genotoxic = inducers of genotoxicity in HEK293T ELG1-luciferase cells. AID 504466. Potency, µM (doses to about 46 µM), inactives show at the top dose activity change, positive = activation, most hits filed as activators. 1.3% of 330,000 active. HEK293T ELG1-luciferase reporter, luminescence, 16 h; further: % of control where 0% means no effect; nearly all actives have a fitted effect of over 60% in size
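Reporter readout depends on ELG1 protein level, which increases with genetic stress. After 16 hr compound exposure at 37 °C, luciferase activity was quantified using ONE-Glo.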
Rab9 promoter act = Rab9 promoter activation | Huh7 Rab9 promoter-luciferase reporter, luminescence, 24 h | Potency, µM (highest dose often 9.22 µM), without a hit: at the top dose activation, negative = inhibition, hits mostly activators | AID 485297 | 2.8% of 320,000 active; further: % of control where 0% means no effect; nearly all actives have a fitted effect of over 60% in size
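Cells were plated at 1500 per well in reduced-serum medium with 10% FBS and left 2 h. Compound in DMSO was then added for 24 h at 37 °C. Reporter signal was read by luminescence after 10 min with luciferase detection reagent.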
NPC1 promoter act = activates the NPC1 promoter; 2.4% of 320,000 active; AID 485313; Huh7 NPC1 promoter luciferase reporter, 24 h; Potency, µM (highest dose often 9.22 µM), inactives show at the highest dose activation, hits mostly activators; further: % of control where 0% means no effect; nearly all actives have a fitted effect of over 60% in size
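Luminescence from an NPC1 promoter-driven luciferase reporter in stably transfected Huh7 cells was measured after 24 h compound treatment at 37 °C, followed by 10 min ambient incubation with luciferase detection reagent.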
FLuc modulator = inhibits or activates purified firefly luciferase, miR-21 counter-screen | P08659 | purified FLuc, Km substrates, luminescence inhibition | Potency, µM (highest dose often 57.5 µM), without a hit: at the top dose activity change, negative = inhibition, usual class: inhibitors | 6.9% of 360,000 active | AID 588342;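 further: plate controls were vehicle for no effect and reference inhibitor for full effect; nearly all actives have a fitted effect of over 55% in size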
Target sequence (P08659 whole entry, looked up): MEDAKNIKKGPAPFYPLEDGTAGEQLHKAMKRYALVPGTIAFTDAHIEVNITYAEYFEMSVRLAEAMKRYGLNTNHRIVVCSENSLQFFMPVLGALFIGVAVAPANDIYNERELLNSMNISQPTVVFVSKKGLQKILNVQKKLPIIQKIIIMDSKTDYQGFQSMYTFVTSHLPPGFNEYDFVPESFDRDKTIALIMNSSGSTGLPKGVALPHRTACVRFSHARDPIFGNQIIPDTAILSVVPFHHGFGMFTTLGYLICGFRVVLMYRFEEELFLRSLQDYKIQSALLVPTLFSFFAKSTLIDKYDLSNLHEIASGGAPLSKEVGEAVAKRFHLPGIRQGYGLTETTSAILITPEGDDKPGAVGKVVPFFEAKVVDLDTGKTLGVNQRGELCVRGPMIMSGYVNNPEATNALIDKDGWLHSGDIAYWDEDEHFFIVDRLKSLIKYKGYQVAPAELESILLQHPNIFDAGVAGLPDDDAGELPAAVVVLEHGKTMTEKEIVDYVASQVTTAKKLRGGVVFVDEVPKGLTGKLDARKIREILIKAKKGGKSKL
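Purified P. pyralis luciferase (10nM final) with 10uM D-luciferin and 10uM ATP (Km levels) in 50mM Tris acetate pH 7.5, 10mM Mg acetate, 0.01% Tween-20, 0.05% BSA; qHTS 6-point titration, ~60 µM downward; luminescence read.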
ELG1 repair inh = ELG1-dependent DNA repair inhibition; HEK293T ELG1-luciferase reporter, luminescence, 16 h; DNA damage induced by 5-fluorouridine; Potency, µM (highest dose often 46.1 µM), for inactives: top-dose activity change, negative = inhibition, most hits filed as inhibitors; 2.3% of 330,000 active; AID 504467; further: on the % scale 0 is the no-effect control and ±100 the full control effect; nearly all actives have a fitted effect of over 55% in size
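DMSO vehicle served as the neutral condition. Each well held 2,000 cells given 5-fluorouridine plus compound; after 16 hr at 37 °C/5% CO2, ONE-Glo was added and luciferase measured 30 min later.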
Active calls of the source: *; ? = inconclusive; . = not tested or not shown; [ ] = dose if it differs, or a comment. The call rests on the fitted dose curve; in most records, active means well fitted curve in the direction sought with a large enough effect; inconclusive means small, poorly fitted or top-dose-only effect, or another doubt; inactive means no such curve, though single readings can be large; an effect the other way counts as inactive or inconclusive. Potency means the concentration at half of the fitted maximal effect.

SMILES	SMN2 splice up	ELG1 genotoxic	Rab9 promoter act	NPC1 promoter act	FLuc modulator	ELG1 repair inh
CCS(=O)(=O)C1=NN2C(=N)/C(=C\c3ccc(OC(=O)c4ccco4)c(OC)c3)C(=O)N=C2S1	.	1%	-2%	0%	?	21%
CCS(=O)(=O)N1Cc2ccccc2CC1C(=O)Nc1ncc(C)s1 (stereo not given)	13µM*	?	?	26%	?	?
CCn1cc(C(=O)NCc2ccco2)c(=O)c2cc(S(=O)(=O)N3CCc4ccccc4C3)ccc21	-5%	-5%	4%	0%	-4%	10µM*
Cc1nn(Cc2cccc(C(=O)NC34CC5CC(CC(C5)C3)C4)c2)c(C)c1Br	-50%	-10%	0%	-3%	-9%	23µM*
O=C(COc1ccccc1F)N/N=C1\CCCc2ccccc21	.	?	?	?	15µM*	?
Cc1ccc2c(CN3CC(C)CC(C)C3)cc(=O)oc2c1C (stereo not given)	.	0%	-5%	1%	-14%	8%
COc1ccc2c(=O)c(-c3ccc4c(c3)OCO4)coc2c1	11µM*	2.9µM*	0.4µM*	0.35µM*	0.67µM*	?
c1ccc(-c2ccc(-n3ccnc3)cc2)cc1	.	?	12%	25%	24µM*	?
C(=N\N1CCN(Cc2cccc3ccccc23)CC1)/c1ccco1	17%	3%	5%	2%	?	12%
CCCCNS(=O)(=O)c1ccc2nc(-c3cccnc3)cc(C(=O)NCCC)c2c1	.	.	.	.	-3%	.
Cc1cc(=O)[nH]c(SCC(=O)Nc2nnc(SCc3ccccc3)s2)n1	-26%	-7%	-1%	-6%	13µM*	-2%
CSCC[C@H](NC(=O)Nc1ccc(Oc2ccccc2)cc1)C(=O)O	.	0%	0%	1%	-9%	0%
CCN(CC)CCNC(=O)CCc1nnc2ccc(N3CCC(C)CC3)nn12	.	-2%	-1%	2%	0%	-3%
Cc1cccc(N=Nc2c(O)[nH]c3ccc(Br)cc23)c1	.	?	23%	?	15µM*	?
O=c1[nH]c(=O)n([C@H]2C[C@H](O)[C@@H](CO)O2)cc1F	-64%	-4%	-2%	1%	6%	-2%
COc1nc(N=C(N)N)nc2ccc(C)cc12	.	13%	-12%	-5%	5%	-17%
Cc1nc(C)c(C(=O)NCCC(c2ccccc2)c2ccccc2)o1	-87%	-13%	-11%	-15%	0%	5.8µM*
Cc1ccc(-c2cc(N)n(-c3ccccc3)n2)cc1	11µM*	?	2.8µM*	1.1µM*	1.7µM*	?
CC1(C)CC(CC(=O)Nc2nccs2)(c2ccccc2)CCO1 (stereo not given)	-18%	-3%	-10%	-1%	-2%	1%
CCCOc1ccc(-c2cc(C(=O)NCC3CCCO3)c3ccccc3n2)cc1 (stereo not given)	9%	-10%	20%	12%	3µM*	?
CC(C)(C)C(=O)/C(=C/c1ccncc1)n1cncn1	-71%	-27%	-58%	-32%	?	?
Nc1c(-c2ccccc2)c(CSc2nc3ccccc3[nH]2)nn1-c1cccc(C(=O)O)c1	10%	-3%	2%	-2%	?	-14%
CCCc1cc(C(=O)Nc2ccc(OC)cc2[N+](=O)[O-])cs1	.	12%	23%	22%	12µM*	?
O=C(CN1CCN(c2cccc(Cl)c2)CC1)Nc1ccc([N+](=O)[O-])cc1C(=O)Nc1ccccc1F	-26%	-8%	-1%	-1%	2%	15µM*
NC(=O)c1cccc(-c2noc(-c3ccccc3F)n2)c1	.	?	0.79µM*	0.89µM*	2.7µM*	?
CCCCc1nc2cc(C(=O)NC(C)c3cnn(C)c3)ccc2o1 (stereo not given)	.	?	4µM*	?	?	?
CCCn1c(/N=C/c2ccccc2O)nc2ccccc21	-3%	2%	0%	-4%	0%	2%

Source: PubChem
